Calls of active or inactive are those of the source. How the source made its calls: active means hit-call score of the fitted dose curve at least 0.9, where 1 is the maximum; inactive means score below 0.9.
Tests used:
Conditions in all cases: mRNA level, 48 h; actives raise or lower the signal
[1] = read-out: growth arrest and DNA damage 45 (GADD45G), GADD45G (gene 10912); experiment: LTEA_HepaRG_GADD45G: Life Technologies and Expression Analysis (LTEA) Assay for growth arrest and DNA damage 45 (GADD45G) using HepaRG (AID 2283499)
How it was run: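 Gain or loss of GADD45G mRNA, quantified by TaqMan qRT-PCR against three housekeeping genes, is fitted in both directions relative to 0.5% DMSO. Human HepaRG cultures receive test chemical for 48 h at up to 100 uM.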

[2] = read-out: Glutamate-cysteine ligase regulatory (GCLM), GCLM (gene 2730); experiment: LTEA_HepaRG_GCLM: Life Technologies and Expression Analysis (LTEA) Assay for Glutamate-cysteine ligase regulatory (GCLM) using HepaRG (AID 2283500)
How it was run: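 Human liver HepaRG cultures receive test chemicals for 48 hours at up to 100 uM in 0.5% DMSO. GCLM expression is measured by qRT-PCR and analysed for increases or decreases against vehicle.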

[3] = read-out: Glutathione S-transferase M3 (GSTM3), GSTM3 (gene 2947); experiment: LTEA_HepaRG_GSTM3: Life Technologies and Expression Analysis (LTEA) Assay for Glutathione S-transferase M3 (GSTM3) using HepaRG (AID 2283501)
How it was run: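 HepaRG, plated 48 h, then serum-free induction medium; test chemical 48 h, duplicate; 100 uM top, half-log x8, 0.5% DMSO. Read-out: GSTM3 mRNA (TaqMan qRT-PCR, Fluidigm array). Bidirectional fit vs DMSO.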

[4] = read-out: Hypoxia-inducible factor 1-alpha (Homo sapiens) (UniProt Q16665); experiment: LTEA_HepaRG_HIF1A: Life Technologies and Expression Analysis (LTEA) Assay for Hypoxia-inducible factor 1 (HIF1A) Trancription factor using HepaRG (AID 2283503)
How it was run: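 HepaRG, 48 h exposure, 8-pt half-log series from 100 uM, 0.5% DMSO vehicle, duplicates. Readout: HIF1A transcript by qRT-PCR (Fluidigm array), housekeeping-normalised. Bidirectional curve fit vs DMSO baseline.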

[5] = read-out: 3-Hydroxy-3-Methylglutaryl-CoA Synthase 2 (HMGCS2), HMGCS2 (gene 3158); experiment: LTEA_HepaRG_HMGCS2: Life Technologies and Expression Analysis (LTEA) Assay for 3-Hydroxy-3-Methylglutaryl-CoA Synthase 2 (HMGCS2) using HepaRG (AID 2283504)
How it was run: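 HepaRG, plated 48 h then switched to serum-free induction media; cmpd 8-pt, max 100 uM, 1/2-log, 0.5% DMSO, n=2, 48 h. HMGCS2 mRNA by Fluidigm TaqMan qRT-PCR, ACTB/GAPDH/POLR2A norm; bidirectional fit vs DMSO.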

HGF (gene 3082) = experiment: LTEA_HepaRG_HGF: Life Technologies and Expression Analysis (LTEA) Assay for Hepatocyte Growth Facto (HGF) using HepaRG (AID 2283505)
How it was run: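 Read-out is HGF transcript level by qRT-PCR, normalized to three housekeeping genes, fitted bidirectionally against 0.5% DMSO vehicle. Human HepaRG cells received test chemicals for 48 h at up to 100 uM.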

[6] = read-out: Insulin Like Growth Factor 1 (IGF1), IGF1 (gene 3479); experiment: LTEA_HepaRG_IGF1: Life Technologies and Expression Analysis (LTEA) Assay for Insulin Like Growth Factor 1 (IGF1) using HepaRG (AID 2283506)
How it was run: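 Using human HepaRG liver cells, IGF1 transcript induction or suppression is measured 48 h after dosing across eight concentrations capped at 100 uM. Values derive from bidirectional concentration-response fitting with DMSO as baseline.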

[7] = read-out: Intercellular Adhesion Molecule 1 (ICAM1), ICAM1 (gene 3383); experiment: LTEA_HepaRG_ICAM1: Life Technologies and Expression Analysis (LTEA) Assay for Intercellular Adhesion Molecule 1 (ICAM1) using HepaRG (AID 2283507)
How it was run: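 Readout is qRT-PCR mRNA level, normalized to three housekeeping genes and fitted bidirectionally against 0.5% DMSO vehicle. Human HepaRG cultures received compound for 48 h, top concentration 100 uM with half-log dilutions.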

[8] = read-out: Insulin-like growth factor-binding protein 1 (IGFBP1), IGFBP1 (gene 3484); experiment: LTEA_HepaRG_IGFBP1: Life Technologies and Expression Analysis (LTEA) Assay for Insulin-like growth factor-binding protein 1 (IGFBP1) using HepaRG (AID 2283508)
How it was run: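 Thawed HepaRG cells are plated for 48 h, switched to serum-free induction medium, then dosed in duplicate for another 48 h (100 uM top, half-log steps). Lysates in RLT go to qRT-PCR, and gain or loss of signal is fitted relative to vehicle.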

[9] = read-out: Interleukin 6 (IL6), IL6 (gene 3569); experiment: LTEA_HepaRG_IL6: Life Technologies and Expression Analysis (LTEA) Assay for Interleukin 6 (IL6) using HepaRG (AID 2283509)
How it was run: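 Differentiated human HepaRG cells, plated 48 h then switched to serum-free induction medium, were exposed in duplicate for 48 h to eight half-log concentrations up to 100 uM in 0.5% DMSO. IL6 mRNA measured by qRT-PCR, normalized to ACTB/GAPDH/POLR2A.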

[10] = read-out: Interleukin 6 Receptor (IL6R), IL6R (gene 3570); experiment: LTEA_HepaRG_IL6R: Life Technologies and Expression Analysis (LTEA) Assay for Interleukin 6 Receptor (IL6R) using HepaRG (AID 2283510);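 on AC50: TaqMan qRT-PCR signal normalized to ACTB GAPDH and POLR2A housekeeping genes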
How it was run: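 Concentration-response in human liver HepaRG cells: eight concentrations from 100 uM downward by half-logs, 48 h exposure, 0.5% DMSO vehicle. IL6R mRNA change measured by qRT-PCR and fitted in both directions relative to vehicle.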

[11] = read-out: Potassium channel subfamily K member 1 (KCNK1), KCNK1 (gene 3775); experiment: LTEA_HepaRG_KCNK1: Life Technologies and Expression Analysis (LTEA) Assay for Potassium channel subfamily K member 1 (KCNK1) using HepaRG (AID 2283511)
How it was run: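 Differentiated human HepaRG cells in serum-free induction medium were exposed in duplicate for 48 h to 8 half-log concentrations up to 100 uM in 0.5% DMSO. KCNK1 mRNA was measured by TaqMan qRT-PCR, normalized to ACTB, GAPDH and POLR2A, and fitted bidirectionally versus DMSO.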

[12] = read-out: Keratin 19 (KRT19), KRT19 (gene 3880); experiment: LTEA_HepaRG_KRT19: Life Technologies and Expression Analysis (LTEA) Assay for Keratin 19 (KRT19) using HepaRG (AID 2283512)
How it was run: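 KRT19 transcript levels, measured by Fluidigm qRT-PCR against three housekeeping genes, are fitted for gain or loss of signal relative to DMSO. Human HepaRG cells receive test chemicals (top 100 uM, half-log steps, 0.5% DMSO) for 48 hours.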

[13] = read-out: JUN Transcription Factor, JUN (gene 3725); experiment: LTEA_HepaRG_JUN: Life Technologies and Expression Analysis (LTEA) Assay for JUN Transcription Factor using HepaRG (AID 2283513)
How it was run: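 Human HepaRG liver cells receive test chemicals in 0.5% DMSO for 48 h across an eight-point range topping at 100 uM. Expression changes in JUN are scored in both directions against the DMSO vehicle.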

[14] = read-out: Lipase C (LIPC), LIPC (gene 3990); experiment: LTEA_HepaRG_LIPC: Life Technologies and Expression Analysis (LTEA) Assay for Lipase C (LIPC) using HepaRG (AID 2283514)
How it was run: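 Differentiated human HepaRG cells in serum-free induction medium were exposed in duplicate for 48 h to eight concentrations (top 100 uM, half-log steps, 0.5% DMSO). LIPC mRNA was quantified by TaqMan qRT-PCR, normalized to ACTB, GAPDH and POLR2A, with bidirectional fitting versus DMSO.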

[15] = read-out: Lipoprotein lipase (LPL), LPL (gene 4023); experiment: LTEA_HepaRG_LPL: Life Technologies and Expression Analysis (LTEA) Assay for Lipoprotein lipase (LPL) using HepaRG (AID 2283515)
How it was run: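 Differentiated human HepaRG cells in serum-free induction medium were exposed in duplicate for 48 h to eight half-log concentrations (top 100 uM) in 0.5% DMSO. LPL mRNA was quantified by TaqMan qRT-PCR, normalized to ACTB, GAPDH and POLR2A.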

[16] = read-out: MicroRNA 122 (MIR122), gene 406906; experiment: LTEA_HepaRG_MIR122: Life Technologies and Expression Analysis (LTEA) Assay for MicroRNA 122 (MIR122) using HepaRG (AID 2283516); further: the transcript read is the microRNA miR-122
How it was run: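 HepaRG, 48 h exposure, 8-pt half-log from 100 uM, 0.5% DMSO; TaqMan qRT-PCR; bidirectional fit vs DMSO.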

[17] = read-out: matrix metalloproteinase-10 (MMP10), MMP10 (gene 4319); experiment: LTEA_HepaRG_MMP10: Life Technologies and Expression Analysis (LTEA) Assay for matrix metalloproteinase-10 (MMP10) using HepaRG (AID 2283517)
How it was run: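 HepaRG, collagen I, ~100,000 cells/well; serum-free induction medium; 48 h exposure, duplicate, 8-pt half-log to 100 uM, 0.5% DMSO. Readout: TaqMan qRT-PCR, normalized to ACTB/GAPDH/POLR2A; bidirectional fit vs DMSO.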

Measured: AC50

Sequence of Hypoxia-inducible factor 1-alpha (Homo sapiens) (Q16665 whole entry, looked up): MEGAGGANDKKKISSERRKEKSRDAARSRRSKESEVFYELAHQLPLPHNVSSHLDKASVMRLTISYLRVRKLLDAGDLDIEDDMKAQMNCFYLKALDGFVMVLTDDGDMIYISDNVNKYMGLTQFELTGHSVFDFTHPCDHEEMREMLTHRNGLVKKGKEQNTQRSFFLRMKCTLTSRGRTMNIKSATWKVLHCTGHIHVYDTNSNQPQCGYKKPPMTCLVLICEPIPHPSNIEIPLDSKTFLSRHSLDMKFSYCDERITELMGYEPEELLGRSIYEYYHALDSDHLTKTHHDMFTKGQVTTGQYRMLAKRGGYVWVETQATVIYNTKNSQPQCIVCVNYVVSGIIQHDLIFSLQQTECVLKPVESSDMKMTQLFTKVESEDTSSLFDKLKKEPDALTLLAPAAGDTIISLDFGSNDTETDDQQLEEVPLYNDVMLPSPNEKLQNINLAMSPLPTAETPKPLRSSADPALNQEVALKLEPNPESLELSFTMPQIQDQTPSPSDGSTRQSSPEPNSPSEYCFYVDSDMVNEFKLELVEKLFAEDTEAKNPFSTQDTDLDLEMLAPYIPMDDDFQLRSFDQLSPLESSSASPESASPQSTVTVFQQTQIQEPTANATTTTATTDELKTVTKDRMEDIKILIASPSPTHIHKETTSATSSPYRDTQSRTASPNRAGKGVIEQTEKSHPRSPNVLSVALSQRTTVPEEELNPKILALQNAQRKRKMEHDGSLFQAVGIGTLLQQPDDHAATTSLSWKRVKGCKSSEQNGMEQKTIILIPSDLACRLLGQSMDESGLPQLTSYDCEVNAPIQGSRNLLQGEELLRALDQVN

Oc1ccc2c(c1)OC[C@@H](N1CCC(O)(c3ccc(F)cc3)CC1)[C@H]2O
inactive: [1] | [2] | [3] | [4] | [5] | HGF (gene 3082) | [6] | [7] | [8] | [9] | [10] | [11] | [12] | [13] | [14] | [15] | [16] | [17]

CC1(C)CC(N=C=O)CC(C)(CN=C=O)C1 (configuration not stated)
inactive: [1] | [2] | [3] | [4] | HGF (gene 3082) | [7] | [8] | [9] | [10] | [11] | [12] | [14] | [15] | [16]

OC[C@@H](O)[C@@H](O)[C@H](O)[C@H](O)CO
inactive: [1] | [2] | [3] | [4] | [5] | HGF (gene 3082) | [7] | [8] | [9] | [10] | [11] | [12] | [13] | [14] | [15] | [16] | [17]

FC(F)(F)C(F)(F)C(F)(F)C(F)(F)C(F)(F)C(F)(F)CCI
inactive: [1] | [2] | [3] | [4] | HGF (gene 3082) | [7] | [8] | [9] | [10] | [11] | [12] | [13] | [14] | [15] | [16] | [17]

Cc1ccc(C)c(O)c1C
inactive: [1] | [2] | [3] | [4] | [5] | HGF (gene 3082) | [7] | [8] | [9] | [10] | [11] | [12] | [13] | [14] | [15] | [16]

CCOc1ccc2c(c1)C(C)=CC(C)(C)N2
inactive: [1] | [2] | [3] | HGF (gene 3082) | [7] | [9] | [11] | [12] | [13] | [14] | [17]
active: [5] 20 µM | [6] 12.7 µM | [8] 50 µM | [10] 76.9 µM | [15] 50 µM
